Screening results from PubChem.
BoNT-F LC inh: BoNT F light chain protease inhibition. Multiplex microsphere protease cleavage assay, flow cytometry. AID 588497. 360,000 tested, 0.22% active. inhibition, % at 10 µM; in the data active = inhibition above about 35%, passing the limit was not always enough; inconclusive = no clear call, values can overlap the other calls; also: plate controls were buffer without enzyme for full effect and enzyme alone for no effect
Anthrax LF prot: inhibitors of Bacillus anthracis lethal factor protease; P15917; inhibition, % at 10 µM; multiplex microsphere protease cleavage assay, LF; 360,000 tested, 0.12% active; also: plate controls were buffer without enzyme for full effect and enzyme alone for no effect
BoNT A protease: inhibitors of Botulinum neurotoxin A light chain protease; AID 588499; inhibition, % at 10 µM; multiplex microsphere protease substrate cleavage, flow cytometry; 360,000 tested, 0.17% active; also: plate controls were buffer without enzyme for full effect and enzyme alone for no effect
MazF activator: activators of E. coli MazEF toxin-antitoxin RNase | 350,000 tested, 0.32% active | P0AE70 | activation, % at 20 µM | FAM/BHQ RNA-DNA oligo cleavage fluorescence, 5 h; in the data active = activation above about 50%
Target sequence (P0AE70 whole entry, looked up): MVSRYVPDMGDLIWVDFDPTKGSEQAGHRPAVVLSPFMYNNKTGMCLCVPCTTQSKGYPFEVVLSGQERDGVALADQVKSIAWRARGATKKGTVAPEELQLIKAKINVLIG
Autofluor counter: compound fluorescence in toxin protease inhibitor counterscreen; compound autofluorescence counterscreen, microsphere flow cytometry; hits give high values; fluorescence intensity (concentration not given with the values); 360,000 tested, 3.1% active; in the data active = fluorescence intensity above about 16000; inconclusive = no clear call, values can overlap the other calls
An asterisk follows results filed as active; u = inconclusive; x = no result given; + = active, no number. A selection: hits, their analogues and other compounds. The true share with any hit is near 3.7%. Rule as the data show it, unless noted: active = inhibition above about 30%; inconclusive = no clear call, values can overlap the other calls; inactive = below that.

SMILES	BoNT-F LC inh	Anthrax LF prot	BoNT A protease	MazF activator	Autofluor counter
O=S(=O)(c1ccc(N2CCOCC2)c(Cl)c1)N1CCOCC1	-31	0	-7	-4	4115
C=CCN(CC=C)C(=S)Nc1ccccc1	1	-1	3	-7	22624*
Cc1ccc(NC(=O)C(C)N2CCc3ccccc3C2)cc1 (stereo not given)	-3	-15	0	-3	4338
COCC(=O)Nc1ccccc1C(=O)Nc1ccc(OC)cc1	2	-2	1	2	22328*
O=C(CCN1C(=O)c2ccccc2C1=O)NCCC1=CCCCC1	8	-16	8	-7	20662*
COc1ccccc1C1c2ccc3ccccc3c2Oc2ncn(CCN(C)C)c(=N)c21 (stereo not given)	34	-3	3	29	4009
CCOC(=O)C1=C(O)CSC1=Nc1ccc(Cl)cc1	-1	-1	-1	-2	16689*
COC(=O)c1ccc2nc(-c3ccco3)c(Cc3ccccc3C(F)(F)F)n2c1	1	-1	0	x	4487
Nc1nnc(-c2ccccc2)s1	-2	-2	-2	0	23348*
CC(=O)Nn1cc2c(c1-c1ccccc1)c(=O)n(C)c(=O)n2C	-7	2	-2	1	24616*
Cc1c(CC(=O)O)c(=O)oc2c(C)c(OCc3ccc(F)cc3Cl)ccc12	35*	9	2	-32	3385
Cc1ccc2c(c1)N(CC(=O)N1CCc3ccccc3C1)C(=O)CO2	0	-2	1	0	21837*
O=C(CN1CCOCC1)Nc1ccccc1Cl	1	5	-1	4	6200
O=C(O)CCC(=O)CCC(=O)c1ccccc1	-3	-2	u	14	23543*
CC(C)(C)c1ccccc1NC(=O)Nc1nc(C(N)Cc2ccc(F)cc2)cs1 (stereo not given)	-16	1	0	x	2996
Cc1cc2ccccc2c(=O)n1CC(=O)NCC(=O)N1CCN(c2cccc(Cl)c2)CC1	-1	-3	u	5	20243*
CCOC(=O)N1CCN(c2c(NCCc3ccc(OCC)c(OCC)c3)c(=O)c2=O)CC1	-5	0	-4	6	24406*
O=C(Nc1ccccc1Cl)N1CCn2c(nc3ccccc32)C1	5	-8	-1	2	4136
COc1cccc(CN(CC(=O)NCc2ccccc2)C(=O)c2csnn2)c1	9	-1	0	3	5538
C=CC[C@@H](CC(=O)N[C@H](CO)Cc1ccccc1)C(=O)NC[C@H](OC(=O)[C@@H](CC=C)Cc1ccc(F)cc1)c1ccccc1	4	-1	0	-10	4269
CCN1/C(=C/C=C/C=C/C=C/c2sc3ccccc3[n+]2CC)Sc2ccccc21	-250	-75	8	-25	1654
CCOc1ccc(CCN2C(=O)C(=O)N([C@@H](CC(C)C)CN3CCC[C@H]3CN3C(=O)C(=O)NC[C@@H]3Cc3ccccc3)C[C@@H]2Cc2ccccc2)cc1	16	-4	0	x	4355
Cc1ccc2c(c1)CCCN2C(=O)c1cccs1	-4	2	-2	-1	20191*
OC(c1ccccc1)(c1nc(-c2ccccc2)cs1)C(F)(F)F (stereo not given)	-14	-8	0	x	3358
CCOC(=O)c1c(C)[nH]c(C(=O)COC(=O)CN2C(=O)C3CCCCC3C2=O)c1C (stereo not given)	-1	7	2	-6	9323
SMILES	BoNT-F LC inh	Anthrax LF prot	BoNT A protease	MazF activator	Autofluor counter
CN(C)c1oc(-c2ccccc2)nc1C#N	1	-4	0	2	22791*
CCCCn1nnnc1C1(C)CCC(=O)N1CCCn1ccnc1 (stereo not given)	-20	-2	-1	x	4241
O=C(NCC(c1cccs1)N1CCOCC1)c1cc(S(=O)(=O)N2CCOCC2)ccc1F (stereo not given)	1	2	5	3	u
Cc1c(N)cc2c(c1N)C(C)(C)CC2(C)C	-4	2	0	-7	4112
CCOC(=O)CC(=O)CSc1nc(N)c(C#N)c(-c2ccc(Cl)cc2)c1C#N	-4	-4	-2	3	16851*
O/N=C1\CCCc2oc3c(c21)CCCC3	2	-1	1	9	19892*
O=C(CN1CCN(CCN2C(=O)c3cccc4cccc(c34)C2=O)CC1)c1ccc(F)cc1	1	6	5	13	22837*
CCCC1CCC(=NNS(=O)(=O)c2ccc(C)c([N+](=O)[O-])c2)CC1 (stereo not given)	2	-1	1	47	2022
CCOC(=O)c1c(-c2ccc(C)o2)csc1NC(=S)NC(=O)c1ccccc1Br	-4	-8	0	4	16268*
OC(CCCCN1CCCCC1)c1ccccc1 (stereo not given)	3	-2	u	-15	22737*
O=C(NC(=S)N1CCN(c2ccccc2)CC1)c1ccco1	x	x	x	-4	x
CC(=O)c1ccc(NC(=O)COC(=O)CCc2ccc(S(=O)(=O)N3CCOCC3)cc2)cc1	3	-3	0	0	3239
CC(=O)OC1CC(C)N(C(=O)c2ccccc2)c2ccc(C)cc21 (stereo not given)	-8	-2	-5	-3	25080*
Cn1c(SCC(=O)N2CCN(c3cccc(Cl)c3)CC2)nnc1-c1ccncc1	-2	0	-1	4	22921*
CC(C)(C)c1nnc(NC(=O)C2CCN(c3ncccn3)CC2)s1	-3	1	-3	-2	21096*
O=C1CCCN1CCCNc1ccc2nnc(CCC(=O)N3CCN(c4ccc(F)cc4)CC3)n2n1	-5	0	-1	-17	5832
OCC1OC(n2cnc3c(SCc4ccccc4)nc(F)nc32)C(O)C1O (stereo not given)	-2	0	0	7	3652
O=C(NCn1cnccc1=O)c1ccccc1	0	-4	0	-5	23239*
CCN(CC(=O)Nc1ccc(NC(C)=O)cc1)C(=O)c1ccc(S(=O)(=O)N2CCCC2)cc1	2	-12	0	-6	2927
Cc1nnsc1C(=O)N1CCCC(C)(C(=O)NS(=O)(=O)C2CC2)C1 (stereo not given)	-5	0	0	x	3000
O=C(O)C1C2CCCCC2=C2CCCCC2C1C(=O)Nc1nccs1 (stereo not given)	-8	-4	0	-3	2889
Cn1c(=O)cc(OCCCC(=O)N2CCCCC2)c2ccccc21	-2	-2	-1	-2	22743*
Cc1ccc(S(=O)(=O)Cc2ccc(C(=O)OCc3ccccc3)cc2)cc1	-3	0	0	-1	2819
c1coc(CNc2c3c(nc4ncnn24)CCC3)c1	7	-3	6	-5	20732*
N#C/C(=C\C1=C(N2CCOCC2)C(=C/c2cccc([N+](=O)[O-])c2)/CC1)C(=O)Nc1ccccc1F	-7	0	6	+	3183
COC(=O)Cc1c(C)nc2nc(NCc3cccc([N+](=O)[O-])c3)[nH]n2c1=O	2	-2	2	0	19811*
